# Results published in publication PMC5540273 (PLoS ONE, 2017).
# Where “and” joins values, the source holds several entries; their conditions need not be identical. Equal entries are not always repeated. Where two headings read alike, the source gives them in different places.
# Tests used:
# TRKC = tested on: T1, TRKC; conditions: concentration: 1 μM, replicates: in singlicate, n = 1
# T1 construct: gene NTRK3
# TRPM6 = conditions: concentration: 1 μM, replicates: in singlicate, n = 1
# TSSK1B = conditions: concentration: 1 μM, replicates: in singlicate; n = 1
# TSSK3 = conditions: concentration: 1 μM, replicates: in singlicate, n = 1
# TTK = conditions: concentration: 1 μM, replicates: in singlicate, n = 1
# TXK = conditions: concentration: 1 μM, replicates: in singlicate; n = 1
# [1] = tested on: TYK2(JH1domain-catalytic); conditions: concentration: 1 μM, replicates: in singlicate, n = 1
# [2] = tested on: TYK2(JH2domain-pseudokinase); conditions: concentration: 1 μM, replicates: in singlicate, n = 1
# TYRO3 = conditions: concentration: 1 μM, replicates: in singlicate; n = 1
# ULK1 = conditions: concentration: 1 μM, replicates: in singlicate, n = 1
# 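Further: KINOMEscan kinase panel screen.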
Structure (SMILES),%Inh (TRKC) [%],%Inh (TRPM6) [%],%Inh (TSSK1B) [%],%Inh (TSSK3) [%],%Inh (TTK) [%],%Inh (TXK) [%],%Inh [1] [%],%Inh [2] [%],%Inh (TYRO3) [%],%Inh (ULK1) [%],%Inh (TRKC; 1 µM),%Inh (TRPM6; 1 µM),%Inh (TSSK3; 1 µM),%Inh (TTK; 1 µM),%Inh ([1]; 1 µM),%Inh ([2]; 1 µM),%Inh (ULK1; 1 µM)
Cl.Fc1ccccc1COc1ccc(Nc2ncnc3ccc(-c4nnc(C(F)(F)F)o4)cc23)cc1Cl [GW424170],5,0,0,6,0,18,11,12,0,0,,,,,,,
CCn1c(-c2ccncc2)nc2cnccc21 [SB-735216],36,22,8,0,0,21,0,0,26,17,,,,,,,
Nc1nc(-c2cccnc2)c(-c2ccnc3ccccc23)s1 [GW684083],25,14,0,9,0,0,41,62,0,5,,,,,,,
Cn1cc(-c2ccc3c(c2)CCN3C(=O)Cc2cccc(C(F)(F)F)c2)c2c(N)ncnc21 [GSK2606414],40,0,12,0,22,0,15,0,0,27,,,,,,,
Cl.c1ccc(Cn2ccc3cc(Nc4ncnc5ccccc45)ccc32)cc1 [GW275568],0,32,0,13,9,14,0,0,0,1,,,,,,,
Fc1cccc(COc2ccc(Nc3ncnc4sc(-c5ccc[nH]5)cc34)cc2Cl)c1 [GW707818],14,30,0,7,0,5,17,10,0,0,,,,,,,
Cl.O=S(=O)(c1cccc(F)c1)c1ccc(Nc2ncnc3cc(Br)sc23)cc1Cl [GSK306886],0,28,0,10,17,15,4,0,0,0,,,,,,,
FC(F)(F)c1cc(Nc2nccc(-c3c(-c4ccc(Cl)cc4)nn4ncccc34)n2)ccc1Cl [GW829351],0,0,0,0,0,0,6,0,0,0,,,,,,,
NC(=O)c1sc(-n2cnc3ccccc32)cc1OCc1ccccc1F [GSK1024306],16,0,0,20,12,0,13,28,0,0,,,,,,,
C[C@H]1CC[C@@H](C(=O)Nc2ccccc2)CN1c1cc(-c2ccc3c(N)n[nH]c3c2)nc(N)n1 [GSK2283293],11,8,9,12,20,0,0,27,0,0,,,,,,,
O=C(c1ccc(-c2cc(-c3c[nH]nc3-c3ccccn3)ccn2)cc1)N1CCCC1 [GW792479],0,0,0,0,29,23,0,15,0,0,,,,,,,
CSc1ccc(NC2=C(c3ccccc3Cl)C(=O)NC2=O)cc1 [SB-342411],0,0,21,10,0,3,0,0,5,10,,,,,,,
CC(C)(C)c1ccc(-n2cnc3c(N)ncnc32)cc1 [SKF-97263],0,34,16,13,15,16,6,41,0,24,,,,,,,
O=C(Nc1ccccc1)Nc1ccc(Oc2ccc3nccn3n2)cc1,0,0,1,0,0,12,0,0,19,0,,,,,,,
Cl.Cl.c1ccc(-c2cc3ccncc3cc2OC2CCNCC2)cc1 [GSK1122999],0,15,0,47,0,4,24,79,7,12,,,,,,,
Cc1ccc(NC(=O)c2cccc(C#N)c2)cc1-c1ccc(C(=O)Nc2ccncc2)cc1 [GSK1398463],7,0,0,0,43,0,8,13,0,42,,,,,,,
Cl.Cn1ccc(-c2cccc(Nc3ccnc4cc(-c5nccs5)ccc34)c2)n1 [GW525701],43,0,3,6,0,14,30,49,0,0,,,,,,,

Structure (SMILES),%Inh (TRKC) [%],%Inh (TRPM6) [%],%Inh (TSSK1B) [%],%Inh (TSSK3) [%],%Inh (TTK) [%],%Inh (TXK) [%],%Inh [1] [%],%Inh [2] [%],%Inh (TYRO3) [%],%Inh (ULK1) [%],%Inh (TRKC; 1 µM),%Inh (TRPM6; 1 µM),%Inh (TSSK3; 1 µM),%Inh (TTK; 1 µM),%Inh ([1]; 1 µM),%Inh ([2]; 1 µM),%Inh (ULK1; 1 µM)
CS(=O)(=O)CCNCc1ccc(-c2ccc3ncnc(Nc4ccc(OCc5ccccc5)c(Cl)c4)c3c2)o1.Cl [GW574783],24,7,39,21,18,10,27,22,0,0,,,,,,,
Fc1ccc(-c2ncn(CCCNCc3ccccc3)c2-c2ccncc2)cc1,19,12,20,20,0,0,44,0,0,0,,,,,,,
COc1ccc(-c2nc3n(c2-c2ccncc2)CCC3)cc1 [SKF-104493],,,0,,,0,,,0,,25% and 5%,0% and 3%,21% and 8%,30% and 0%,7% and 0%,9% and 1%,7% and 0%
c1ccc(-c2ccc3c(-c4ccnc(Nc5ccc6c(c5)OCCO6)n4)cnn3n2)cc1 [GW818941],0,25,32,18,36,13,8,5,0,15,,,,,,,
CCC(CC)(CC)n1cnc2c(N)ncnc21 [SKF-97620],37,58,0,3,0,0,21,41,12,31,,,,,,,
COC(=O)c1cccc(NC(=O)NCCNc2ccnc(Nc3ccc(F)cc3)n2)c1 [GSK1379883],12,0,0,23,0,0,11,20,0,0,,,,,,,
Nc1nc(-c2ccc3c(N)n[nH]c3c2)cc(N2CCC[C@@H](C(=O)Nc3ccccc3)C2)n1.O=C(O)C(F)(F)F.O=C(O)C(F)(F)F [GSK2288359],0,34,0,24,0,8,18,1,0,9,,,,,,,
CSc1nn2c(=O)cc(N3CCOCC3)nc2n1Cc1cccc(Cl)c1Cl [GSK2347225],0,0,26,30,0,0,12,0,5,7,,,,,,,
Cn1ccc2ncnc(Nc3ccc(Oc4cccc(Cl)c4)c(Cl)c3)c21,11,0,0,2,16,25,18,4,4,10,,,,,,,
Nc1nccc2scc(-c3ccc4c(c3)CCN4C(=O)Cc3cc(F)ccc3F)c12 [GSK2587663],40,5,5,15,2,5,18,11,0,6,,,,,,,
CN1CCC(n2cnc(-c3ccc(F)cc3)c2-c2ccnc(NC3CCNCC3)n2)CC1 [SB-229482],9,0,0,43,0,0,25,34,0,0,,,,,,,
COc1ccc(Nc2nccc(N3CCC(NC(=O)Nc4ccc5c(c4)OCO5)C3)n2)cc1 (stereo not drawn) [GSK1379745],51,0,0,31,0,3,45,15,0,9,,,,,,,
COc1cc2c(Nc3cccc(NC(=O)c4ccccc4)c3)ncnc2cc1OCCCN1CCOCC1 [GSK223810],0,0,5,17,29,0,0,0,0,17,,,,,,,
COc1ccc(NC(=O)Nc2ccc(C)c(-c3ccc(C(=O)Nc4ccncc4)cc3)c2)cc1 [GSK1398475],0,0,10,0,0,0,0,5,0,0,,,,,,,
FC(F)(F)c1ccc(-c2nn3ncccc3c2-c2ccnc(Nc3cccc(C(F)(F)F)c3)n2)cc1 [GW828205],0,0,0,0,0,3,0,0,0,0,,,,,,,
N#Cc1ccc(Oc2ccc(Nc3ncnc4cc[nH]c34)cc2Cl)cc1,21,0,0,0,16,2,12,11,0,14,,,,,,,
